Molecules are shown by their SMILES. About 80 (4%) of roughly 2,000 compounds were called active.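 Rule for the calls: active = aptamer displacement above 40%, near three times the noise of non-fluorescent compounds, on plates passing quality checks; inactive = the rest.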 The sample as a whole holds a higher share of actives than the screen did.

Chain of Beta-adrenergic receptor kinase 1 (Homo sapiens) (P25098 whole entry, looked up): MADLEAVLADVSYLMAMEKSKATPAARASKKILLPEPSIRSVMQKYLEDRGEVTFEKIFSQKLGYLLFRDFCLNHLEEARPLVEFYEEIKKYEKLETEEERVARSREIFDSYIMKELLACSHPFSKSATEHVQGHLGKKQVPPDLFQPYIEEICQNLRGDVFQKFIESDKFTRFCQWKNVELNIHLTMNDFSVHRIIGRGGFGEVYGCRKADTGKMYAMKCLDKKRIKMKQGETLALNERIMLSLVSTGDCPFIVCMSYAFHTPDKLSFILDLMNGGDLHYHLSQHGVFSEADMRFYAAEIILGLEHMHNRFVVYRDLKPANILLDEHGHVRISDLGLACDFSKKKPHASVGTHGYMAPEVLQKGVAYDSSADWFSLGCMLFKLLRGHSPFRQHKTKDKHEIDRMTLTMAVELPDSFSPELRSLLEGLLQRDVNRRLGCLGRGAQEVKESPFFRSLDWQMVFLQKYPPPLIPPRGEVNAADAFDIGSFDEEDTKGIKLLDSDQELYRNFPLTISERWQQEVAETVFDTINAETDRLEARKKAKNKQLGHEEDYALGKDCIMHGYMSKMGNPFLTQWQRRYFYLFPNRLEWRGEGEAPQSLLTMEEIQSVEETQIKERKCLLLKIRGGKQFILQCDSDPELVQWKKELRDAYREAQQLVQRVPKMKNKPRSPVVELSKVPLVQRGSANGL

This experiment addresses Beta-adrenergic receptor kinase 1 (Homo sapiens) (UniProt P25098). In words: RNA aptamer-GRK2 binding blockers – biochemical, cherry pick 1, bead flow cytometry, confirmation (AID 504451).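 Note: negative values mostly reflect intrinsic compound fluorescence rather than true enhancement.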 To be noted: bead-bound GRK2, FAM-aptamer displacement, at 10 µM, hits give high values. (In general: In flow cytometry, cells or beads pass a laser one at a time.)
In the case of `COc1ccc(N2C(=O)/C(=C/c3ccco3)C(=O)NC2=S)cc1`, the aptamer displacement was 86.6% (active).

For `O=C1NC(=O)N(Cc2ccco2)C(=O)/C1=C\c1cccn1CCOc1ccccc1`, the aptamer displacement is 0.73% (inactive). For `Cc1c(C(=O)O)cccc1-n1c(C)cc(/C=C2\C(=O)NC(=O)N(c3ccc4c(c3)OCO4)C2=O)c1C` the value was 37.1% (inactive).

The record behind these values is PubChem BioAssay AID504451 (NMMLSC, 2011).
